Source: PubChem BioAssay (several laboratories)
This is a sample that favours compounds with a hit; in the whole collection about 22% have one here.
CYP2C19 inh – blocks human cytochrome P450 2C19. P33261. inhibition, % at 5 µM. 96,000 tested, 21% active. CYP2C19 Supersomes, luciferin-H EGE luminescence, 30 min;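 active means CYP2C19 inhibition above a set limit at 5 µM in the primary screen, cut at about 50% in these data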
CYP2C9 activ – activators of human CYP2C9 | activation factor at 5 µM | 96,000 tested, 1.4% active | AID 1024 | recombinant CYP2C9, luciferin-H conversion, luminescence; hits give high values; factor 1 = untreated enzyme, 0 = blocked | P11712;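 active means activation factor of 2 or more for CYP2C9 at a 5 µM dose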
Target sequence (P11712 whole entry, looked up): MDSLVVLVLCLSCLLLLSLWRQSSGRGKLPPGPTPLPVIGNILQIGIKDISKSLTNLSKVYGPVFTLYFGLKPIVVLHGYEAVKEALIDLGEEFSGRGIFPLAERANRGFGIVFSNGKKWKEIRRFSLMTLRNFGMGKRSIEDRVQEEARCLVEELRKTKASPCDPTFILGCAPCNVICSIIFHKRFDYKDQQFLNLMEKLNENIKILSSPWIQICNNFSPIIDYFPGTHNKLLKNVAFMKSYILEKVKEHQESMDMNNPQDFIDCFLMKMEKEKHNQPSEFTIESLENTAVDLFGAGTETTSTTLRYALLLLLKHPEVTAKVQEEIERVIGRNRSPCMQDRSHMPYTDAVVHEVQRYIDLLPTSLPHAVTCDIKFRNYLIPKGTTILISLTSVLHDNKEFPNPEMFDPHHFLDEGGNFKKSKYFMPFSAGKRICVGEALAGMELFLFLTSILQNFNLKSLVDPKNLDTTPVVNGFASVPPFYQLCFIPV
F-actin modifier – cytoskeleton assembly modification; 91,000 tested, 0.18% active; inhibition, % at 2 µM; AID 836; HUVEC TNFa F-actin phalloidin imaging, high content;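 active means inhibition above the batch mean plus 3 SD and confirmed as a hit by visual image inspection, cut at about 30% in these data, passing the limit was not always enough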
CYP2C9 inhib – inhibitors of human CYP2C9. P11712. CYP2C9 Supersomes, luciferin-H conversion, luminescence. inhibition, % at 5 µM. 96,000 tested, 20% active. AID 777;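 active means blocking of liver enzyme CYP2C9 beyond about 50% at 5 µM, limit read from the data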
E-sel TNF inh – blocks E-selectin expression induced by TNF alpha | AID 1246 | inhibition, % at 2 µM | 120,000 tested, 0.71% active | HUVEC TNFa-induced E-selectin immunofluorescence, high content;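 active means inhibition above the batch mean plus 3 SD, and confirmed as a hit on visual image review, cut at about 43% in these data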
CYP2C19 act – activators of human cytochrome P450 2C19; recombinant CYP2C19, luciferin-H EGE luminescence; hits give high values; 0 = fully inhibited enzyme, 1 = untreated enzyme; activation factor at 5 µM; P33261; 96,000 tested, under 10 active;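 active means activation factor of at least 2 at 5 µM in the primary screen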
Large screens that a line does not name were inactive.

Cc1ccc2nc(N3CCN(C=O)CC3)nc(-c3ccccc3)c2c1	none (no result: CYP2C19 inh, CYP2C9 activ, CYP2C9 inhib, CYP2C19 act)
CC(C)NC(=O)CCn1nc(-c2ccc(Cl)cc2)c2ccccc2c1=O	none (no result: CYP2C19 inh, CYP2C9 activ, F-actin modifier, CYP2C9 inhib, CYP2C19 act)
C=CCn1c(Cc2cccs2)nnc1SCC(=O)NCc1ccco1	CYP2C9 inhib 65.0
Cc1c(Br)c([N+](=O)[O-])nn1CCCC(=O)Nc1sc2c(c1C#N)CCC2	none (no result: CYP2C19 inh, CYP2C9 activ, F-actin modifier, CYP2C9 inhib, CYP2C19 act)
COc1cc(CSc2ncn[nH]2)c(OC)cc1CSc1ncn[nH]1	CYP2C19 inh 62 (no result: E-sel TNF inh)
Cc1ccc(-c2noc(CCC(=O)Nc3ccccc3C)n2)cc1	none
COc1ccc(CCN2C(=NC(=O)CC(C)C)SC3CS(=O)(=O)CC32)cc1 (stereo not drawn)	CYP2C19 inh 82.1, CYP2C9 inhib 56.1
O=[N+]([O-])c1ccc(OC/C=C2\Oc3ccc([N+](=O)[O-])cc3C2N2CCOCC2)cc1 (stereo not drawn)	CYP2C19 inh 70.6
CCCCCNCc1cccn1C	none
O=C(Cc1cccs1)NCc1ccccc1	none (no result: F-actin modifier)
Cc1cccc(S(=O)(=O)c2c(N)n(/N=C/c3ccco3)c3nc4ccccc4nc23)c1	CYP2C19 inh 61.2, CYP2C9 inhib 85.7
O=C(CSc1ncccn1)Nc1ccccc1	none (no result: F-actin modifier)
CCOC(=O)c1cc(C#N)c(SCC(=O)c2cc(C#N)c(SC)nc2C)nc1C	CYP2C9 inhib 99 (no result: F-actin modifier, E-sel TNF inh)
COc1ccc(-c2nnc(SCC(=O)NCc3ccco3)o2)cc1	CYP2C19 inh 65.0
O=C(CCC1COc2ccccc2O1)Nc1ccc(Cl)cn1 (stereo not drawn)	CYP2C19 inh 75
CCOc1ccc(-n2c(SCC(=O)Nc3cc(C)on3)nnc2-c2c[nH]c3ccccc23)cc1	none
CC(=O)N=c1sc2ccccc2n1C	none (no result: E-sel TNF inh)
O=C(CSc1ncn[nH]1)NCCCc1ccccc1	CYP2C19 inh 57
CC1CCCCC1NS(=O)(=O)c1ccc(S(=O)(=O)N2CCN(CCC#N)CC2)cc1 (stereo not drawn)	CYP2C19 inh 52.4 (no result: F-actin modifier)
COc1ccc(/C=C2/N=C(c3cccs3)OC2=O)cc1OC(C)C	CYP2C9 inhib 72
CCCNC(=O)c1c(NC(=O)C2COc3ccccc3O2)sc2c1CCCC2 (stereo not drawn)	none (no result: CYP2C19 inh, CYP2C9 activ, CYP2C9 inhib, CYP2C19 act)
O=C1c2cccnc2C(O)N1Cc1ccc(F)cc1 (stereo not drawn)	none (no result: CYP2C19 inh, CYP2C9 activ, CYP2C9 inhib, CYP2C19 act)
COc1ccc2[nH]c(C)c(CN3CCCCC3)c(=O)c2c1	none (no result: F-actin modifier, E-sel TNF inh)
O=c1cc(CSc2nnnn2-c2ccccc2)nc(Nc2ccc(F)cc2)[nH]1	none (no result: E-sel TNF inh)
COc1ccc(C(=O)NC(=S)NC(C)C)cc1Br	CYP2C19 inh 60 (no result: F-actin modifier)
COc1ccc(S(=O)(=O)NC2CCCCC2)cc1C	CYP2C19 inh 60.0, CYP2C9 activ 3
Clc1cccc(Cl)c1COn1nnc2ccccc21	none
CCOC(=O)c1ccc(NC(=O)CCNc2c(N3CCCC3)c(=O)c2=O)cc1	none
CCOc1ccc(OCC)c(NC(=O)C2CCN(c3ncccn3)CC2)c1	CYP2C9 inhib 52
COc1cccc(-n2c(SCC(N)=O)nnc2-c2c[nH]c3ccccc23)c1	CYP2C19 inh 89 (no result: F-actin modifier, E-sel TNF inh)
CCOc1cc(NS(=O)(=O)CC)c(OCC)cc1NC(=O)c1ccco1	none (no result: E-sel TNF inh)
Cc1cc(C)c(C#N)c(SCC(=O)N2CCN(Cc3ccccc3)CC2)n1	CYP2C19 inh 51.5 (no result: E-sel TNF inh)
CCc1nc(N2CCCC2)c(C#N)c2c1CCCC2	none
COCCNC(=O)CSc1nc2ccccc2c(=O)n1CCCC(=O)NCc1ccccc1	CYP2C9 inhib 69.8 (no result: E-sel TNF inh)
COc1cc(OC)cc(-c2nnc(SCC(=O)NCc3cccs3)o2)c1	CYP2C19 inh 88.8
Cc1csc(SCC(=O)Nc2sc3c(c2C#N)CCC3)n1	CYP2C9 inhib 69
CCC(c1nnnn1Cc1ccc(F)cc1)N(CCCO)Cc1cc2cc3c(cc2[nH]c1=O)OCO3 (stereo not drawn)	CYP2C19 inh 55 (no result: E-sel TNF inh)
Cc1ccc(C(=O)CSc2nnc(-c3ccccc3)o2)cc1	none (no result: CYP2C19 inh, CYP2C9 activ, CYP2C9 inhib, CYP2C19 act)
CCOC(=O)N1CCC(NC(=O)CN(C)S(=O)(=O)c2cc3c(cc2Cl)NC(=O)CO3)CC1	CYP2C9 inhib 56
CC(=O)c1ccc(NC(=O)CSc2nc(C)cc(C)c2C(N)=O)cc1	none (no result: CYP2C19 inh, CYP2C9 activ, F-actin modifier, CYP2C9 inhib, CYP2C19 act)
